# In PubChem BioAssay (Tox21):
# Unmarked numbers belong to inactive results. Inconclusive results are not listed. A call without a number means that no potency is given here. The source made the active and inactive calls. Unless noted, calls follow the shape of the dose curve; as a rule, active = well fitted curve in the direction sought with a large enough effect in the repeat runs; inconclusive = weak or mixed curves; inactive = no such curve, though single readings can be large; an effect the other way counts as inactive or inconclusive.
# Legend:
# [1] = qHTS assay to test for compound auto fluorescence at 535 nm (green) in HEK293 cells (AID 720680)
# [2] = qHTS assay to test for compound auto fluorescence at 460 nm (blue) in HEK293 cell free culture (AID 720681)
# Summary of the method: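 Compounds were added to cell-free DMEM with 10% FBS and fluorescence read directly. The blue channel used 405 nm excitation and 460 nm emission, with triamterene as the reference fluorophore.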
# [3] = qHTS assay to test for compound auto fluorescence at 535 nm (green) in HEK293 cell free culture (AID 720682)
# Summary of the method: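 Cell-free medium (DMEM, 10% FBS) receives compound or DMSO by pintool. Plate read directly at Ex 485/Em 535 nm. Signal converted to fluorescein equivalency.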
# [4] = qHTS assay to test for compound auto fluorescence at 590 nm (red) in HEK293 cell free culture (AID 720683)
# Summary of the method: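 Cell-free wells of DMEM with 10% FBS received compound, and intrinsic fluorescence was read at excitation/emission 540/590 nm. Values expressed as equivalence to Rose Bengal sodium.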
# [5] = qHTS assay to test for compound auto fluorescence at 590 nm (red) in HepG2 cell free culture (AID 720684)
# Summary of the method: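 Auto fluorescence equivalency versus Rose Bengal sodium, red channel Ex/Em 540/590 nm; compounds in cell-free MEM/10% FBS; DMSO vehicle control.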
# [6] = qHTS assay to test for compound auto fluorescence at 460 nm (blue) in HepG2 cell free culture (AID 720685)
# Summary of the method: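 Cell-free plates of MEM plus 10% FBS received 23 nL compound or DMSO vehicle; blue-channel (405/460 nm) intensity scored against triamterene as reference fluorophore.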
# [7] = qHTS assay to test for compound auto fluorescence at 460 nm (blue) in HepG2 cells (AID 720687)
# Summary of the method: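 HepG2 cells in MEM with 10% FBS, attached overnight at 37 C, were exposed to compound or DMSO for 1 hr at 37 C, 5% CO2. Blue fluorescence was read at 405/460 nm, with triamterene as reference fluorophore.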
# [8] = qHTS assay to identify small molecule antagonists of the glucocorticoid receptor (GR) signaling pathway - cell viability counter screen (AID 720693); also: nearly all actives have a fitted effect of over 55% in size
# [9] = qHTS assay for identifying genotoxic compounds that show differential cytotoxicity against isogenic chicken DT40 cell lines with known DNA damage response pathways - wild type cell line (AID 743012); also: nearly all actives have a fitted effect of over 60% in size
# Summary of the method: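 Cytotoxicity in repair-proficient parental chicken DT40 cells serves as the comparator for Rad54/Ku70- and Rev3-deficient lines. Cells were exposed to compounds for 40 h at 37 C/5% CO2, and ATP-based luminescence (CellTiter-Glo) measured viability.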
# [10] = qHTS assay for identifying genotoxic compounds that show differential cytotoxicity against isogenic chicken DT40 cell lines with known DNA damage response pathways - Rev3 mutant cell line (AID 743014); also: nearly all actives have a fitted effect of over 55% in size
# [11] = qHTS assay for identifying genotoxic compounds that show differential cytotoxicity against isogenic chicken DT40 cell lines with known DNA damage response pathways - Rad54/Ku70 mutant cell line (AID 743015); also: nearly all actives have a fitted effect of over 60% in size; also: potency is read from the fitted curve at half-maximal effect
# [12] = qHTS assay to identify small molecule antagonists of the androgen receptor (AR) signaling pathway - cell viability counter screen (AID 743033; also: nearly all actives have a fitted effect of over 45% in size)
# [13] = qHTS assay to identify small molecule antagonists of the androgen receptor (AR) signaling pathway using the MDA cell line - cell viability counter screen (AID 743041; also: nearly all actives have a fitted effect of over 45% in size)
# Summary of the method: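 Compound exposure lasted 16 h at 37C in MDA-kb2 AR-luc cells stimulated with R1881. Protease-based CellTiter-Fluor reagent was applied for the final 30 min and fluorescence measured.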
# [14] = qHTS assay to test for compound auto fluorescence at 535 nm (green) in HepG2 cell free culture (AID 720686)
# [15] = target: Glucocorticoid receptor (Homo sapiens) (UniProt P04150); assay: qHTS assay to identify small molecule agonists of the glucocorticoid receptor (GR) signaling pathway (AID 720691; active = well fitted activation curve with a large enough effect in the signal ratio in the repeat runs, not every such curve was filed as active; the % refers to the signal ratio)
# Summary of the method: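 Steps: seed GR-bla HeLa cells, incubate 4 h at 37 C/5% CO2; pin-transfer DMSO-dissolved compounds; incubate 18 h at 37 C; add LiveBLAzer B/G FRET substrate; after 2 h at room temperature, measure fluorescence.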
# [16] = target: Glucocorticoid receptor (Homo sapiens) (UniProt P04150); assay: qHTS assay to identify small molecule antagonists of the glucocorticoid receptor (GR) signaling pathway (AID 720692; active = well fitted inhibition curve with a large enough effect in the signal ratio in the repeat runs, not every such curve was filed as active; the % refers to the signal ratio)
# Summary of the method: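 Antagonism was scored as loss of dexamethasone-driven (5 nM final) reporter signal in HeLa cells bearing a glucocorticoid response element–beta-lactamase construct, after 18 h compound exposure at 37 C and 2 h FRET substrate loading.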
# [17] = target: Androgen receptor (Homo sapiens) (UniProt P10275); assay: qHTS assay to identify small molecule antagonists of the androgen receptor (AR) signaling pathway (AID 743035; active = well fitted inhibition curve with a large enough effect in the signal ratio in the repeat runs, not every such curve was filed as active; the % refers to the signal ratio)
# Summary of the method: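 Steps: seed AR-UAS-bla GripTite HEK293 cells, incubate 4 h at 37C; pin in test compound, then add agonist R1881; incubate 16 h at 37C; add LiveBLAzer B/G FRET substrate, 2 h at room temperature; read fluorescence.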
# [18] = target: Androgen receptor (Homo sapiens) (UniProt P10275); assay: qHTS assay to identify small molecule agonists of the androgen receptor (AR) signaling pathway (AID 743036; active = well fitted activation curve with a large enough effect in the signal ratio in the repeat runs, with a control signal flat, not every such curve was filed as active; the % refers to the signal ratio)
# Summary of the method: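 AR-bla HEK293 cells, 2,000/well; 4 h preincubation 37C/5% CO2; compound (DMSO) 16 h at 37C; LiveBLAzer B/G FRET substrate 2 h RT; fluorescence intensity read-out.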
# [19] = target: Androgen receptor (Homo sapiens) (UniProt P10275); assay: qHTS assay to identify small molecule agonists of the androgen receptor (AR) signaling pathway using the MDA cell line (AID 743040; also: nearly all actives have a fitted effect of over 20% in size)
# Summary of the method: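 Testing was done with the MDA-kb2 AR-luc line, a human breast carcinoma stably transfected with MMTV-luciferase containing AR and GR response elements. Cells were exposed 16 h at 37C before ONE-Glo luminescence detection.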
# [20] = target: Androgen receptor (Homo sapiens) (UniProt P10275); assay: qHTS assay to identify small molecule antagonists of the androgen receptor (AR) signaling pathway using the MDA cell line (AID 743042; also: nearly all actives have a fitted effect of over 55% in size)
# Summary of the method: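 MDA-kb2 breast carcinoma cells carrying MMTV-luciferase (AR/GR responsive) were co-treated with compounds and the agonist R1881 for 16 h at 37C. Inhibition read as ONE-Glo luminescence; CellTiter-Fluor fluorescence measured in parallel for cytotoxicity.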
# Glucocorticoid receptor (Homo sapiens), sequence (P04150 whole entry, looked up): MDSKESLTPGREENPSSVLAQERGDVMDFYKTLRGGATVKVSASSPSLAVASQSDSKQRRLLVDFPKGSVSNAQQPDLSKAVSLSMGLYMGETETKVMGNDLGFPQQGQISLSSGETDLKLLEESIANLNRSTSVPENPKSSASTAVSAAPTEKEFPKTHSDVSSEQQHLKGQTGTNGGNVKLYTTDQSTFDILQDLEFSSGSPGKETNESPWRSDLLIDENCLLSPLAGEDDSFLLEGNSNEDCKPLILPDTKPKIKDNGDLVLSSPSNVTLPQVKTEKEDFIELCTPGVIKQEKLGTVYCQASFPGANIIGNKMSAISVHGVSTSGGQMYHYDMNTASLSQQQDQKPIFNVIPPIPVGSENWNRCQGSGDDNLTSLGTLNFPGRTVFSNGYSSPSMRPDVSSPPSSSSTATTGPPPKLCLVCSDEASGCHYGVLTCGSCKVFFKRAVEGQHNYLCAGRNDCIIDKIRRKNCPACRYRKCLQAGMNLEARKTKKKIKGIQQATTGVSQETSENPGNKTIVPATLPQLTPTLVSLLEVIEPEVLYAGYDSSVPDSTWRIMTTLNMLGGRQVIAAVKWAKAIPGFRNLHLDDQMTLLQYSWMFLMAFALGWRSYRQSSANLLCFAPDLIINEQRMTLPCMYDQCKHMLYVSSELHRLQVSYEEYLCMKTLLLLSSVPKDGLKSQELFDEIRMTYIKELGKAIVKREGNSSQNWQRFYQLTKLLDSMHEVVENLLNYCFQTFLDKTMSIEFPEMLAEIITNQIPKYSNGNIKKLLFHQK
# Androgen receptor (Homo sapiens), sequence (P10275 whole entry, looked up): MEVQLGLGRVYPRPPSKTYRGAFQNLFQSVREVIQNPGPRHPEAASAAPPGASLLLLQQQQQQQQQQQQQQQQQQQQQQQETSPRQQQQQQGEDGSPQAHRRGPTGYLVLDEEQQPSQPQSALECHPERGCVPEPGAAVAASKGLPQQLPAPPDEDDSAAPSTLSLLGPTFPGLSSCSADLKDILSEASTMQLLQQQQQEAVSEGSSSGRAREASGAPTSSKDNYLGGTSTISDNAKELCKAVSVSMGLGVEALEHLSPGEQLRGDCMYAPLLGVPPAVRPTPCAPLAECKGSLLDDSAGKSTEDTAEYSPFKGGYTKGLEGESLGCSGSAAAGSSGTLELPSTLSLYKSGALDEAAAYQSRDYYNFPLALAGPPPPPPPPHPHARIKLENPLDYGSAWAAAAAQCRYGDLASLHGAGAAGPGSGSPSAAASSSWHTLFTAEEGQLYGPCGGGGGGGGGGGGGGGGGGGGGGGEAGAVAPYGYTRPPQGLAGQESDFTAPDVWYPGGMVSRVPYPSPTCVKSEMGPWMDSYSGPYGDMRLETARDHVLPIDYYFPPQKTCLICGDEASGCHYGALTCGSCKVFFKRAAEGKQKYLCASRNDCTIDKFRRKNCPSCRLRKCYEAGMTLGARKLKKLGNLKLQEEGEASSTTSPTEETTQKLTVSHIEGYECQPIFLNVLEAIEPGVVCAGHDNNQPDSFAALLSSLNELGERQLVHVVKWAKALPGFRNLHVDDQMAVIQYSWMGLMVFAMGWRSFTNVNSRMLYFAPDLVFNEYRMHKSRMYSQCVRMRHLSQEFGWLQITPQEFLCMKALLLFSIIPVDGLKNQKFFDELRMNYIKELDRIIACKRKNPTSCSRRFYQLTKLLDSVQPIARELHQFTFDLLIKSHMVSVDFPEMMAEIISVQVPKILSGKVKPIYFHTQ
smiles,measurement,setting,value
Cn1cnc2c(=O)[nH]c(N)nc21,outcome,[1],inactive
same,Potency,[2],inactive
same,outcome,[3],inactive
same,outcome,[4],inactive
same,outcome,[5],inactive
same,Potency,[6],inactive
same,Potency,[7],inactive
same,outcome,[8],inactive
same,Potency,[9],inactive
same,Potency,[10],inactive
same,Potency,[11],61.3 µM (active)
same,outcome,[12],inactive
same,Potency,[13],inactive
O=C(O)c1ccccc1-c1ccc(C(F)(F)F)cc1,outcome,[1],inactive
same,outcome,[3],inactive
same,outcome,[4],inactive
same,outcome,[5],inactive
same,Potency,[6],inactive
same,outcome,[14],inactive
same,Potency,[7],inactive
same,Potency,[15],inactive
same,Potency,[16],inactive
same,outcome,[8],inactive
same,Potency,[9],inactive
same,Potency,[10],inactive
same,Potency,[11],inactive
same,outcome,[12],inactive
same,Potency,[13],inactive
COc1cccc(OC)c1,outcome,[1],inactive
same,Potency,[2],inactive
same,outcome,[3],inactive
same,outcome,[4],inactive
same,outcome,[5],inactive
same,Potency,[6],inactive
same,Potency,[7],inactive
same,Potency,[15],inactive
same,Potency,[16],inactive
same,outcome,[8],inactive
same,Potency,[10],inactive
same,Potency,[11],inactive
same,outcome,[12],inactive
same,Potency,[13],inactive
OCC(O)[C@@H](O)[C@H](O)[C@H](O)CO[C@H]1O[C@H](CO)[C@@H](O)[C@H](O)[C@H]1O (some centres undefined),outcome,[1],inactive
same,Potency,[2],inactive
same,outcome,[3],inactive
same,outcome,[4],inactive
same,outcome,[5],inactive
same,Potency,[6],inactive
same,Potency,[7],inactive
same,Potency,[15],inactive
same,Potency,[16],inactive
same,Potency,[9],inactive
same,Potency,[10],inactive
same,Potency,[11],inactive
same,outcome,[12],inactive
same,Potency,[13],inactive
O=C1C(CCS(=O)c2ccccc2)C(=O)N(c2ccccc2)N1c1ccccc1 (centres undefined),"fluorescence, % of fluorescein",[1],-0.11% [at 18.6 µM]
same,"fluorescence, % of fluorescent control",[2],0.0823% [at 18.6 µM]
same,activity change,[3],0.112% [at 18.6 µM]
same,"fluorescence, % of fluorescent control",[4],0.107% [at 18.6 µM]
same,"fluorescence, % of Rose Bengal",[5],-0.0469% [at 18.6 µM]
same,"fluorescence, % of fluorescent control",[6],-0.0192% [at 18.6 µM]
same,"fluorescence, % of fluorescent control",[7],-0.182% [at 18.6 µM]
same,Potency,[15],inactive
same,Potency,[16],inactive
same,outcome,[8],inactive
same,Potency,[9],inactive
same,Potency,[11],inactive
same,outcome,[12],inactive
same,Potency,[13],inactive
Nc1[nH]c(=O)ncc1F,"fluorescence, % of fluorescein",[1],0.0412% [at 18.6 µM]
same,"fluorescence, % of fluorescent control",[2],0.0652% [at 18.6 µM]
same,activity change,[3],0.004% [at 18.6 µM]
same,"fluorescence, % of fluorescent control",[4],-0.113% [at 18.6 µM]
same,"fluorescence, % of Rose Bengal",[5],0.311% [at 18.6 µM]
same,"fluorescence, % of fluorescent control",[6],-0.0064% [at 18.6 µM]
same,"fluorescence, % of fluorescent control",[7],0.0009% [at 18.6 µM]
same,Potency,[15],inactive
same,Potency,[16],inactive
same,outcome,[8],inactive
same,Potency,[9],inactive
same,Potency,[10],inactive
same,Potency,[11],inactive
same,outcome,[12],inactive
same,Potency,[13],inactive
COc1cc(O)cc(O)c1,outcome,[1],inactive
same,Potency,[2],inactive
same,outcome,[3],inactive
same,outcome,[4],inactive
same,outcome,[5],inactive
same,Potency,[6],inactive
same,Potency,[7],inactive
same,outcome,[8],inactive
same,Potency,[9],inactive
same,Potency,[10],inactive
same,Potency,[11],inactive
same,outcome,[12],inactive
same,Potency,[13],inactive
Cc1onc(-c2ccccc2)c1-c1ccc(S(N)(=O)=O)cc1,outcome,[1],inactive
same,Potency,[2],inactive
same,outcome,[3],inactive
same,outcome,[4],inactive
same,outcome,[5],inactive
same,Potency,[6],inactive
same,Potency,[7],inactive
same,Potency,[15],inactive
same,Potency,[16],inactive
same,outcome,[8],inactive
same,outcome,[12],inactive
same,Potency,[13],inactive
CC1=CC(C)C(C=O)C(C)C1 (centres undefined),outcome,[1],inactive
same,outcome,[3],inactive
same,outcome,[4],inactive
same,outcome,[5],inactive
same,Potency,[6],inactive
same,Potency,[7],inactive
same,Potency,[16],inactive
same,outcome,[8],inactive
same,Potency,[9],inactive
same,outcome,[12],inactive
same,Potency,[13],inactive
C=CCSCC1Nc2cc(Cl)c(S(N)(=O)=O)cc2S(=O)(=O)N1 (centres undefined),outcome,[1],inactive
same,outcome,[3],inactive
same,outcome,[4],inactive
same,outcome,[5],inactive
same,Potency,[6],inactive
same,outcome,[14],inactive
same,Potency,[7],inactive
same,Potency,[15],inactive
same,Potency,[16],inactive
same,outcome,[8],inactive
same,Potency,[9],inactive
same,Potency,[11],inactive
same,outcome,[12],inactive
same,Potency,[13],inactive
CN(C)CCn1nnnc1SCC1=C(C(=O)O)N2C(=O)[C@@H](NC(=O)Cc3csc(N)n3)[C@H]2SC1,"fluorescence, % of fluorescein",[1],0.129% [at 18.6 µM]
same,activity change,[3],0.0595% [at 18.6 µM]
same,"fluorescence, % of fluorescent control",[4],0.0008% [at 18.6 µM]
same,"fluorescence, % of Rose Bengal",[5],0.544% [at 18.6 µM]
same,"fluorescence, % of fluorescent control",[6],0.31% [at 18.6 µM]
same,"fluorescence, % of fluorescein control",[14],0.0098% [at 18.6 µM]
same,"fluorescence, % of fluorescent control",[7],0.222% [at 18.6 µM]
same,Potency,[16],inactive
same,outcome,[8],inactive
same,Potency,[9],inactive
same,Potency,[10],inactive
same,Potency,[11],inactive
same,outcome,[12],inactive
same,Potency,[17],inactive
same,outcome,[18],inactive
same,Potency,[19],inactive
same,Potency,[13],inactive
same,outcome,[20],inactive
CC(C)c1cccc(C(C)C)c1N,outcome,[1],inactive
same,outcome,[3],inactive
same,outcome,[4],inactive
same,outcome,[5],inactive
same,Potency,[6],inactive
same,Potency,[7],inactive
same,Potency,[15],inactive
same,Potency,[16],inactive
same,outcome,[8],inactive
same,Potency,[9],inactive
same,Potency,[11],inactive
same,outcome,[12],inactive
same,Potency,[13],inactive
CC(C)(C)C(=O)/C=C/c1ccc(Cl)cc1,outcome,[1],inactive
same,outcome,[3],inactive
same,outcome,[4],inactive
same,outcome,[5],inactive
same,Potency,[6],inactive
same,outcome,[14],inactive
same,Potency,[7],inactive
same,Potency,[15],inactive
same,Potency,[16],inactive
same,outcome,[8],inactive
same,outcome,[12],inactive
same,Potency,[13],inactive
C=C[Si](OC)(OC)OC,outcome,[1],inactive
same,outcome,[3],inactive
same,outcome,[4],inactive
same,outcome,[5],inactive
same,Potency,[6],inactive
same,Potency,[7],inactive
same,Potency,[15],inactive
same,Potency,[16],inactive
same,outcome,[8],inactive
same,Potency,[10],inactive
same,Potency,[11],inactive
same,outcome,[12],inactive
same,Potency,[13],inactive
O=C(O)/C=C/c1ccc(/C=C/C(=O)O)cc1,outcome,[1],inactive
same,outcome,[3],inactive
same,outcome,[4],inactive
same,outcome,[5],inactive
same,Potency,[6],inactive
same,outcome,[14],inactive
same,Potency,[7],inactive
same,Potency,[16],inactive
same,outcome,[8],inactive
same,Potency,[9],inactive
same,Potency,[10],inactive
same,Potency,[11],inactive
same,outcome,[12],inactive
same,Potency,[17],inactive
same,outcome,[18],inactive
same,Potency,[19],inactive
same,Potency,[13],inactive
same,outcome,[20],inactive
